Growth data for 15 compounds are collected here from PubChem BioAssay (NCI).

Test systems include DU-145 prostate; K-562 leukemia; MALME-3M melanoma; MDA-MB-231 breast; RXF 393 renal; SF-268 CNS; SF-295 CNS; SF-539 CNS; UACC-257 melanoma; M14 melanoma.
Holding throughout (experiment): NCI-60 one-dose screen, 48 h (100 = growth as untreated, 0 = no growth, -100 = all killed)
What all share (details): 10 µM unless noted

Each structure is given as a SMILES string. This is part of a sample that, as a whole, favours compounds with a hit. Of some 83,000 tested, about 20% had one in any assay.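 Cell lines were cultured in 96-well plates, exposed to a single compound concentration, and assessed for percent growth 48 hours later.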 Values without a mark were called inactive. Calls of active or inactive are those of the source. The calls were made as follows: active = growth percent below 10; inactive = the rest.

In the case of `O=S(=O)(OCCOS(=O)(=O)c1ccccc1)c1ccccc1`, the growth is 100% with DU-145 prostate; 96.4% in the test on K-562 leukemia; 86% in the test on MALME-3M melanoma; 111% in the test on MDA-MB-231 breast; 96% with RXF 393 renal; 92.6% with SF-268 CNS. Besides, the growth in the test with SF-295 CNS was 102%; in the test with SF-539 CNS, 102%; with UACC-257 melanoma it was 97.2%; in the test on M14 melanoma it was 92.3%.
Consider `CC(=O)c1cccs1`, for which the growth with DU-145 prostate was 109%; with K-562 leukemia it was 108%; in the test with MALME-3M melanoma, 115%; in the test with MDA-MB-231 breast, 101%; in the test with RXF 393 renal, 96.6%; with SF-268 CNS it was 103%. Moreover, the growth in the test with SF-295 CNS was 97.3%; in the test on SF-539 CNS, 95.6%; with UACC-257 melanoma, 96.3%; with M14 melanoma, 102%.
For the compound `Nc1ccccc1SC1CC(=O)N(c2ccc(Cl)c(Cl)c2)C1=O` (stereo not given), the growth is 113% in the test with DU-145 prostate; 122% with K-562 leukemia; 177% in the test on MALME-3M melanoma; 94.4% with MDA-MB-231 breast; 130% with RXF 393 renal; 97.6% in the test on SF-268 CNS. Besides, the growth in the test on SF-295 CNS was 127%; in the test on SF-539 CNS, 83.1%; in the test on UACC-257 melanoma, -6.15% (active); in the test on M14 melanoma, 94.8%.
With `O=c1[nH]c(=O)c2cc(Cl)cc(Cl)c2[nH]1`, the growth in the test with DU-145 prostate was 136%; in the test with K-562 leukemia, 106%; in the test on MALME-3M melanoma, 116%; in the test with MDA-MB-231 breast, 107%; in the test on RXF 393 renal, 113%; in the test with SF-268 CNS it was 109%. The growth in the test with SF-295 CNS is 114%; in the test with SF-539 CNS, 99.5%; in the test with UACC-257 melanoma it was 93%; in the test on M14 melanoma, 102%.
As for `CCC(=O)C1C(=O)c2ccccc2C1=O`, the growth in the test with DU-145 prostate was 113%; with K-562 leukemia it was 63.7%; with MALME-3M melanoma, 96.8%; in the test on MDA-MB-231 breast, 89.8%; with RXF 393 renal, 120%; in the test with SF-268 CNS, 101%. Moreover, the growth was 96.9% in the test on SF-295 CNS, 106% in the test on SF-539 CNS, 110% in the test with UACC-257 melanoma and 111% in the test on M14 melanoma.
Consider `COc1ccc(Nc2cc(Cl)ccc2C(=O)O)cn1`, for which the growth with DU-145 prostate is 110%; with K-562 leukemia, 100%; in the test on MALME-3M melanoma it was 157%; in the test on MDA-MB-231 breast it was 109%; with RXF 393 renal, 126%; with SF-268 CNS, 103%. The growth was 138% in the test with SF-295 CNS, 105% in the test with SF-539 CNS, 40.3% in the test on UACC-257 melanoma and 102% with M14 melanoma.
With `CC(C)N(CCCC#N)C(C)C`, the growth with DU-145 prostate is 107%; in the test with K-562 leukemia it was 104%; in the test on MALME-3M melanoma, 109%; in the test on MDA-MB-231 breast it was 102%; in the test with RXF 393 renal it was 103%; in the test with SF-268 CNS, 103%. Moreover, the growth was 100% with SF-295 CNS, 97.9% with SF-539 CNS, 89.2% in the test with UACC-257 melanoma and 107% in the test with M14 melanoma.
For `CN1CCN(C(=S)S)CC1`, the growth with DU-145 prostate is 102%; with K-562 leukemia, 73.5%; in the test on MALME-3M melanoma, 143%; in the test on MDA-MB-231 breast, 106%; in the test with RXF 393 renal, 130%; in the test with SF-268 CNS it was 102%. For the same compound, the growth is 127% in the test on SF-295 CNS, 104% with SF-539 CNS, 105% with UACC-257 melanoma and 105% in the test on M14 melanoma.
As for `CCOS(=O)(=O)c1ccc([N+](=O)[O-])cc1`, the growth in the test on DU-145 prostate is 108%; with K-562 leukemia, 99.2%; in the test on MALME-3M melanoma, 113%; with MDA-MB-231 breast, 106%; with RXF 393 renal, 120%; in the test with SF-268 CNS, 103%. Moreover, the growth is 101% in the test with SF-295 CNS, 102% in the test with SF-539 CNS, 94.5% with UACC-257 melanoma and 105% with M14 melanoma.
In the case of `CC(=O)Nc1ccc(O)c(C)c1`, the growth was 109% in the test with DU-145 prostate; 98.6% with K-562 leukemia; 98.8% in the test with MALME-3M melanoma; 96.9% with MDA-MB-231 breast; 116% in the test with RXF 393 renal; 100% in the test on SF-268 CNS. Besides, the growth is 105% in the test with SF-295 CNS, 100% in the test on SF-539 CNS, 87.8% with UACC-257 melanoma and 100% in the test on M14 melanoma.
Regarding `Cc1ccc(C)c(CCO)c1`, the growth with DU-145 prostate is 93%; in the test on K-562 leukemia, 116%; with MALME-3M melanoma, 106%; with MDA-MB-231 breast it was 92.6%; in the test with RXF 393 renal it was 103%; with SF-268 CNS it was 96.1%. For the same compound, the growth in the test with SF-295 CNS was 102%; in the test with SF-539 CNS, 97.2%; in the test on UACC-257 melanoma it was 94.8%; in the test on M14 melanoma, 108%.
Regarding `O=[N+]([O-])c1c(O)c(CNCCCO)cc(CNCCCO)c1O`, the growth with DU-145 prostate was 132%; in the test on K-562 leukemia, 95.9%; in the test on MALME-3M melanoma it was 109%; in the test with MDA-MB-231 breast it was 99.8%; with RXF 393 renal it was 99.7%; in the test with SF-268 CNS it was 118%. The growth in the test with SF-295 CNS was 106%; in the test with SF-539 CNS, 94.6%; in the test on UACC-257 melanoma, 108%; in the test on M14 melanoma it was 107%.
Take `CCC(/C=C\C(C)=O)CC`: the growth is 111% with DU-145 prostate; 113% in the test with K-562 leukemia; 98.4% in the test on MALME-3M melanoma; 103% with MDA-MB-231 breast; 97.8% in the test on RXF 393 renal; 106% in the test on SF-268 CNS. The growth in the test on SF-295 CNS was 104%; in the test with SF-539 CNS, 100%; in the test on UACC-257 melanoma it was 94.8%; in the test with M14 melanoma, 104%.
Turning to `C[C@H](CCC[C@H](C)OS(=O)(=O)c1ccccc1)OS(=O)(=O)c1ccccc1`, the growth was 119% in the test with DU-145 prostate; 110% with K-562 leukemia; 96.9% in the test with MALME-3M melanoma; 103% in the test on MDA-MB-231 breast; 142% with RXF 393 renal; 105% in the test with SF-268 CNS. For the same compound, the growth with SF-295 CNS was 102%; with SF-539 CNS, 91.7%; with UACC-257 melanoma it was 107%; in the test with M14 melanoma, 106%.
As to `CCOC(=O)Nc1nccs1`, the growth with DU-145 prostate was 109%; with K-562 leukemia, 119%; with MALME-3M melanoma it was 97.3%; with MDA-MB-231 breast, 87%; in the test with RXF 393 renal, 108%; with SF-268 CNS it was 117%. Further, the growth was 108% with SF-295 CNS, 101% in the test on SF-539 CNS, 98% with UACC-257 melanoma and 106% in the test on M14 melanoma.
